Only some compounds are listed: those with a hit (about 4% of all), similar ones and a draw of the others.
D1 potentiator: Potentiators of Human D1 Dopamine Receptor: qHTS; 360,000 tested, 0.036% active; potentiation, % at 10 µM; HEK293 TREx D1 cells, calcium flux, dopamine EC20 potentiation; D(1A) dopamine receptor (Homo sapiens), P21728; in the data active = potentiation above about 30%
Target sequence (P21728 whole entry, looked up): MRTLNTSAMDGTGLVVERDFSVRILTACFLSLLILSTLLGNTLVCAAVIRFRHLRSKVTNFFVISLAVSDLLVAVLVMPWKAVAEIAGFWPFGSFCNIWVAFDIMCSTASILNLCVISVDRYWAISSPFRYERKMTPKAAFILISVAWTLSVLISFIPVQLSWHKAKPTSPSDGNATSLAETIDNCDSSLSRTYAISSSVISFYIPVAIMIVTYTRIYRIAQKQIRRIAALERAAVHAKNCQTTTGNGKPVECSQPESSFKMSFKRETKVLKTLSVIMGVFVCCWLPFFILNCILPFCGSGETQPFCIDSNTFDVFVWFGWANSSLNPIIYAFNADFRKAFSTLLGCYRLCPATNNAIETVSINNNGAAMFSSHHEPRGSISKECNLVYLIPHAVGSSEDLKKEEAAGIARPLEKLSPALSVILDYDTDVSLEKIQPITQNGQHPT
TRHR enhancer: qHTS for Small Molecule Agonists and Allosteric Enhancers of Human TRH Receptor: Primary Screen for Enhancers. Thyrotropin-releasing hormone receptor (Homo sapiens), P34981. TRHR cells, fluo-8 calcium fluorescence, EC20 TRH enhancement. enhancement, % at 2 µM. 360,000 tested, 0.66% active. AID 493056, 2011; in the data active = enhancement above about 30%
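Enhancer read-out: after compound pinning and an initial kinetic agonist-mode read, an EC20 of TRH (10 nM final) was injected and fluo-8 calcium signal (Ex 480/Em 530) followed at 1 s/cycle for 100 cycles in TRHR-expressing cells.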
D1 antag: Antagonist of Human D 1 Dopamine Receptor: qHTS | 360,000 tested, 3.2% active | AID 504652, 2011 | activity change, negative = inhibition, % at 10 µM | D(1A) dopamine receptor (Homo sapiens), P21728 | HEK293 TREx D1 cells, calcium flux, dopamine EC80; active compounds read low; in the data active = activity change below about -30%
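After overnight tetracycline induction at 30 C, force-coupled D1 HEK293 cells took up a no-wash calcium dye at room temperature. Compounds were added and monitored 180 s, and the response to EC80 dopamine was then recorded.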
D1 ag: Allosteric Agonists of the Human D1 Dopamine Receptor: qHTS; 360,000 tested, 1% active; activation, % at 2 µM; HEK293 T-REx D1 cells, calcium flux, agonist mode; D(1A) dopamine receptor (Homo sapiens), P21728
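Tetracycline-induced HEK293 TREx D1 cells, force-coupled to calcium signalling, were dye-loaded with a no-wash calcium kit. Compound was pin-added after a 10 s baseline. Fluorescence was read kinetically at 1 cycle/s for 180 s, with calcium rises flagged as agonism.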
TRHR agonist: qHTS for Small Molecule Agonists and Allosteric Enhancers of Human TRH Receptor: Primary Screen for Agonists; Thyrotropin-releasing hormone receptor (Homo sapiens), P34981; AID 493084, 2011; TRHR cells, calcium flux fluo-8, FDSS agonist mode; 360,000 tested, 0.18% active; activation, % at 2 µM
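TRHR-expressing cells, plated overnight in medium with 10% serum, were loaded with fluo-8 calcium dye at room temperature. After a 10 s baseline, library compound was pin-added and calcium release was recorded kinetically (ex 480/em 530) as agonist response.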
GRP78 ERSR act: qHTS for Inducers of the Endoplasmic Reticulum Stress Response (ERSR) in Human Glioma: qHTS. U87-MG GRP78 promoter luciferase reporter, 16 h. Potency, µM, hits mostly activators. 420,000 tested, 0.02% active. AID 602332, 2012; active = well fitted activation curve with a large enough effect; note: series mostly up to about 76 µM; nearly all actives have a fitted effect of over 35% in size
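ERSR induction read as luciferase luminescence (Bright-Glo, 10 min at room temperature) in stably transfected human U87-MG glioma cells exposed to compounds for 16 h, using GRP78 as sensor.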
Of the large screens only hits and unclear results are named; the others gave an inactive call; ! = not confirmed by another sample. Cut-off read from the data, not from the text of the source, unless noted: active = activation above about 30%; inactive = the rest.

O=C(NC1CCN(C(=O)Nc2ccc(F)cc2)CC1)c1cccc(F)c1	none
O=C(Nc1nccs1)C1CC=CCC1C(=O)OCC(F)(F)C(F)F (stereo unspecified)	none
CCN(C(=O)c1cc2c(=O)n(CC)c3ccccc3c2s1)c1cccc(C(F)(F)F)c1	none
Cc1c2ccccc2nc2c(F)c(NC(C)C)c(F)c(F)c12	D1 ag 64, TRHR agonist 40
Cc1csc(NC(=O)c2ccc(COc3ccccc3)o2)n1	TRHR enhancer 30.4, D1 antag -35.3
CCNc1oc(/C=C/c2ccc(OCC)cc2)nc1C#N	none
C=CCSC1=N/C(=C/c2ccsc2)C(=O)N1c1ccccc1	D1 antag -58
CCCCOc1ccccc1Cn1c(=O)oc2ccccc21	none
O=C(CSc1ccc(Cl)cc1)c1ccco1	TRHR enhancer 35.6
Brc1ccccc1OCCN1CCCC1	none (no result: D1 potentiator, TRHR enhancer, D1 antag, D1 ag, TRHR agonist)
COc1ccc(-c2noc(COc3ccc(C)cc3C)n2)cc1OC	none
O=C(O)CC(C(=O)Nc1ccc(Cl)cc1Cl)C1CCCO1 (stereo unspecified)	D1 antag -63
CCCn1c(SCC(N)=O)nnc1-c1ccco1	D1 antag -55.0
COCCOC(=O)c1c(NC(=O)CNCc2ccco2)sc(C(N)=O)c1C	D1 antag -35
COc1ccc2cc3cc(C(=O)Nc4ccccc4N4CCN(C)CC4)oc3nc2c1	D1 antag -41.3
Cc1ccc(CN2CCN(C(=O)c3ccco3)CC2)cc1	D1 antag -30
COCC(=O)Nc1cc(C(=O)N2CCc3ccccc3C2)c2c(c1)nc(-c1ccncc1)n2C	none (no result: D1 potentiator, TRHR enhancer, D1 antag, D1 ag, TRHR agonist)
COc1ccc(C(=O)n2cnc3ccccc32)cc1[N+](=O)[O-]	none
CCOC(=O)c1cc2c(ccn2C)n1CC(=O)N1CCN(c2ccc(F)cc2)CC1	none
CC(C)NS(=O)(=O)c1cc(C(F)(F)F)ccc1/C=C/C(=O)O	none (no result: D1 potentiator, TRHR enhancer, D1 antag, D1 ag, TRHR agonist)
CCOc1ccc(CNC(=O)Cn2ncc3c(=O)oc4ccc(C)cc4c32)cc1	none
CC(=O)OC[C@@H]1O[C@H](C/C=N\O[C@@H](C)c2cc(-c3c(C)cc(C)cc3C)no2)C=C[C@@H]1OC(C)=O	none (no result: D1 potentiator, TRHR enhancer, D1 antag, D1 ag, TRHR agonist)
COc1ccc2[nH]cc(CCNc3ncncc3-c3c(C)noc3C)c2c1	none (no result: D1 potentiator, TRHR enhancer, D1 antag, D1 ag, TRHR agonist)
CC(=O)Nc1ccc(NS(=O)(=O)c2ccc(CN3C(=O)c4cccnc4C3=O)cc2)cc1	none
CCOC(=O)c1c(C)[nH]c(C2=NNC(=Nc3ccc(OCC)cc3)SC2)c1C	D1 antag -72
CCOc1ccc(/C=N/NC(=O)c2nnn(-c3nonc3N)c2-c2cccs2)cc1	D1 ag 165
C=CCN(CC(=O)NCc1ccc(F)cc1)C(=O)c1csnn1	D1 antag -35
CN(NC(=O)Nc1ccc(Cl)cc1)c1ncc(C(F)(F)F)cc1Cl	none (no result: D1 potentiator, TRHR enhancer, D1 antag, D1 ag, TRHR agonist)
O=C1C2C3C=CC(CC3)C2C(=O)N1c1cccc(Br)c1 (stereo unspecified)	D1 antag -37
Cc1cc(=O)oc2cc(OC(=O)c3cncc(Br)c3)ccc12	D1 antag -44.7
CN1CCN(CCOC2Cc3ccccc3Sc3ccc(Cl)cc32)CC1 (stereo unspecified)	D1 antag -66
CCCCS(=O)(=O)N1CCC(C(=O)NCC2CCCO2)CC1 (stereo unspecified)	none
c1coc(CNC2CCCCC2)c1	none
CCC(c1nnnn1C(C)(C)CC)N(CCN1CCOCC1)Cc1cc2cc(C)ccc2[nH]c1=O (stereo unspecified)	none
N#C/C(=C\c1c(Cl)cccc1Cl)c1nc2ccccc2[nH]1	none
Cc1ccccc1N1CCN(C(=O)CN2C(=O)c3ccccc3C2=O)CC1	none
O=[N+]([O-])c1ccc(Oc2ccc(N=C=S)cc2)cc1	none (no result: D1 potentiator, TRHR enhancer, D1 antag, D1 ag, TRHR agonist)
COC(=O)C1=NN(C(=O)c2ccccc2)C(C)(O)C1 (stereo unspecified)	none
CCOCCCNC(=O)C(c1ccccc1)N(Cc1cccs1)C(=O)c1ccc(NC(C)=O)cc1 (stereo unspecified)	none
Cc1nc2ccc(NC(=O)c3sccc3C)cc2s1	D1 antag -38.9
COc1ccc(NC(=O)CC2SC(=NCC3CCCO3)NC2=O)cc1 (stereo unspecified)	D1 antag -46.9
CCOC(=O)c1c(C)oc2c(Cl)cc(NS(=O)(=O)c3ccc(Cl)c(C)c3)cc12	D1 antag -31
Cc1nnc(SCCn2c(N3CCC(C)CC3)nc3c2c(=O)[nH]c(=O)n3C)s1	D1 antag -60
OCC[C@@H]1C[C@H](O)[C@@H](O)[C@@]2(Cc3ccccc3CO2)O1	D1 antag -68.9
CCC(=O)c1ccc(OCC(=O)OCC(=O)NC2CCCCCCC2)cc1	D1 antag -39
Cc1onc(-c2ccccc2)c1C(=O)N1CCCN(C(=O)c2c(-c3ccccc3)noc2C)CC1	none
Cc1cc(/C=C2\NC(=S)N(C)C2=O)ccc1N1CCCC1	TRHR enhancer 32.4, D1 antag -45.2, D1 ag 330.8, TRHR agonist 141.9
O=C(CC1CCCCC1)OCn1nnc2ccccc2c1=O	none
CC1CN(C(=O)COC(=O)COc2ccc(C#N)cc2)CC(C)O1 (stereo unspecified)	D1 antag -47
O=C(NCc1cccc(Cl)c1)c1cccc(C(F)(F)F)c1	D1 antag -33.2
COc1ccccc1/C=C/CN1CCN(c2ccccc2)CC1	D1 antag -54
COc1cccc2cc(C(=O)NCCc3c(C)[nH]c4ccc(F)cc34)c(=O)oc12	TRHR enhancer 39
CC[C@]12c3[nH]c4ccc(OC)cc4c3CCN1C(=O)C(CC(=O)NCCc1ccccn1)C[C@@H]2C(=O)N1CCN(C(=O)C2CC2)CC1 (stereo partly specified)	none (no result: D1 potentiator, TRHR enhancer, D1 antag, D1 ag, TRHR agonist)
CC(C)CCn1c(-c2nonc2N)nc2ccccc21	D1 antag -33.2
COc1ccc(Cn2c(=O)[nH]c3cc(C(=O)N4CCN(Cc5ccccc5)CC4)ccc3c2=O)cc1	none
CC(C)CNS(=O)(=O)c1ccc(CCC(=O)N2CCN(Cc3ccc4c(c3)OCO4)CC2)cc1	D1 antag -33
CCOC(=O)CCN1C(=O)[C@H]2[C@H]3[C@H](O)[C@H](O)C/C(=N/O[C@@H]4O[C@@H](COC(C)=O)[C@@H](OC(C)=O)[C@@H](OC(C)=O)[C@H]4OC(C)=O)[C@H]3CC[C@@H]2C1=O	none (no result: D1 potentiator, TRHR enhancer, D1 antag, D1 ag, TRHR agonist)
Cn1c(Nc2ccccc2)nc2ccccc21	D1 antag -45.6
CCOC(=O)N1CCC(NC(=O)CS(=O)Cc2nc(-c3ccc(C)cc3)oc2C)CC1 (stereo unspecified)	D1 antag -35
